“And” between values parts separate entries of the source, which are not always exact repeats. Equal values may be shown once. Screen size: about 5,500 compounds; about 2,000 (36%) were called active. About 18% were inconclusive and are not listed. Rule as the data show it: active = normalized growth mostly below about 0.91 (no sharp cut-off); inconclusive = no clear call, values can overlap the other calls; inactive = mostly above about 0.92. The list shows a part of the results.
Test: chemical genetic growth profiling, strain panel (AID 1159580);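 also: tested at 20 µM; growth read once vehicle control cultures reached saturation at 30 °C; 1 = growth at the plate median or of vehicle wells; lower values mean less growth of the strain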
Details: S. cerevisiae deletion strains, growth OD

Measured: normalized growth

Cc1ccc(C(C)C)cc2c(C)ccc1-2
inactive: locus YAL013W, strain DEP1, active compounds read low 1 | locus YAL021C, strain ccr4, active compounds read low 1 | locus YAL026C, strain drs2, active compounds read low 1.02 | locus YAL030W, strain snc1, active compounds read low 1 | locus YBL061C, strain skt5, active compounds read low 1 | locus YBR009C, strain hhf1, active compounds read low 0.999 | locus YBR021W, strain FUR4, active compounds read low 1.01 | locus YBR023C, strain chs3, active compounds read low 1 | locus YBR171W, strain sec66, active compounds read low 1.02 | locus YBR229C, strain ROT2, active compounds read low 1 | locus YBR231C, strain swc5, active compounds read low 1 | locus YBR279W, strain paf1, active compounds read low 1.01 | locus YCL011C, strain gbp2, active compounds read low 1.01 | locus YCL016C, strain dcc1, active compounds read low 0.985 | locus YCL029C, strain bik1, active compounds read low 1.03 | locus YCL061C, strain MRC1, active compounds read low 1.01 | locus YCL069W, strain vba3, active compounds read low 0.996 | locus YCR088W, strain abp1, active compounds read low 1.01 | locus YDL005C, strain med2, active compounds read low 1.01 | locus YDL035C, strain GPR1, active compounds read low 1 | locus YDL040C, strain nat1, active compounds read low 0.99 | locus YDL074C, strain BRE1, active compounds read low 0.944 | locus YDL101C, strain DUN1, active compounds read low 0.991 | locus YDL134C, strain PPH21, active compounds read low 0.984 | locus YDL185W, strain tfp1, active compounds read low 1.02 | locus YDL192W, strain arf1, active compounds read low 1.02 | locus YDR001C, strain nth1, active compounds read low 1 | locus YDR069C, strain doa4, active compounds read low 1 | locus YDR101C, strain arx1, active compounds read low 1.02 | locus YDR137W, strain rgp1, active compounds read low 0.978 | locus YDR159W, strain sac3, active compounds read low 1.05 | locus YDR162C, strain NBP2, active compounds read low 1 | locus YDR195W, strain ref2 0.975 | locus YDR297W, strain sur2, active compounds read low 1 | locus YDR318W, strain mcm21, active compounds read low 1.01 | locus YDR334W, strain swr1, active compounds read low 1 | locus YDR335W, strain msn5, active compounds read low 0.997 | locus YDR388W, active compounds read low 1.03 | locus YDR392W, strain spt3, active compounds read low 0.906 | locus YDR502C, strain sam2, active compounds read low 1 | locus YEL003W, strain gim4, active compounds read low 0.998 | locus YEL037C, strain rad23, active compounds read low 1 | locus YEL061C, strain CIN8 (second series), active compounds read low 1 | locus YEL061C, strain CIN8, active compounds read low 0.998 | locus YER015W, strain faa2, active compounds read low 1 | locus YER016W, strain bim1, active compounds read low 1 | locus YER110C, active compounds read low 1.04 | locus YER111C, strain swi4, active compounds read low 1.01 | locus YER155C, strain BEM2 (second series), active compounds read low 0.998 | locus YER155C, strain BEM2, active compounds read low 1.01 | locus YER167W, strain BCK2, active compounds read low 0.988 | locus YFR010W, strain ubp6, active compounds read low 1.01 | locus YGL078C, strain dbp3, active compounds read low 1.02 | locus YGL086W, strain mad1, active compounds read low 0.994 | locus YGL167C, strain pmr1, active compounds read low 1.01 | locus YGL173C, strain kem1, active compounds read low 1.01 | locus YGL227W, strain vid30, active compounds read low 1.01 | locus YGL240W, strain doc1, active compounds read low 1.01 | locus YGL248W, strain PDE1, active compounds read low 1 | locus YGL253W, strain hxk2, active compounds read low 1.03 | locus YGR078C, strain PAC10, active compounds read low 0.948 | locus YGR135W, strain pre9, active compounds read low 1.03 | locus YGR252W, strain gcn5, active compounds read low 1.02 | locus YHR013C, strain ard1, active compounds read low 1.02 | locus YHR027C, strain rpn1, active compounds read low 1 | locus YHR030C, strain SLT2, active compounds read low 1 and 0.968 | locus YHR079C, strain IRE1 (second series), active compounds read low 1.02 | locus YHR079C, strain IRE1, active compounds read low 0.977 | locus YHR094C, strain hxt1, active compounds read low 1.02 | locus YHR129C, strain ARP1, active compounds read low 1 | locus YHR142W, strain chs7, active compounds read low 1.02 | locus YHR200W, strain rpn10, active compounds read low 1.02 | locus YIL066C, strain RNR3, active compounds read low 0.986 | locus YIL073C, strain SPO22, active compounds read low 1.09 | locus YIL125W, strain kgd1, active compounds read low 1.01 | locus YIR030C, strain dcg1, active compounds read low 1.02 | locus YJL092W, strain hpr5, active compounds read low 1 | locus YJL095W, strain BCK1 (second series), active compounds read low 1 | locus YJL095W, strain BCK1, active compounds read low 0.972 and 1.03 | locus YJL115W, strain asf1, active compounds read low 0.992 | locus YJL129C, strain trk1, active compounds read low 1.01 | locus YJL134W, strain LCB3, active compounds read low 1 | locus YJL154C, strain vps35, active compounds read low 0.999 | locus YJL164C, strain tpk1, active compounds read low 0.991 | locus YJL166W, strain qcr8, active compounds read low 0.994 | locus YJL168C, strain set2, active compounds read low 1.02 | locus YJL187C, strain SWE1 (second series), active compounds read low 0.995 | locus YJL187C, strain SWE1, active compounds read low 1.01

From PubChem BioAssay AID1159580 (chemical genetic matrix, 2015)
